Source: PubChem
A selection: hits, their analogues and other compounds. The true share with any hit is near 3.5%.
GPR151 activ = human GPR151 activation; AID 1508602; PathHunter beta-arrestin GPR151 cells, luminescence; hit rate 1% among 650,000; activation, % at 11.2 µM; in the data active = activation above about 4.9%;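 also: 0% = median of compound wells and 100% = cells with positive control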
FBW7 act = human FBW7 E3 ligase activation, primary screen. hit rate 0.13% among 650,000. normalized activity (activation), % at 26.1 µM. AlphaScreen FBW7–phospho-cyclin E peptide binding, activator screen. AID 1259310. Q969H0; in the data active = normalized activity above about 1.9%;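 also: purified mutant Fbw7 with reduced substrate affinity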
MITF primary = human MITF inhibition, primary screen; inhibition, % at 2.6 µM; hit rate 0.91% among 650,000; AlphaScreen MITF homodimerization, bead proximity signal; AID 1259374; O75030; in the data active = inhibition above about 50%;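 also: 0% = vehicle wells with protein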
Target sequence (O75030 whole entry, looked up): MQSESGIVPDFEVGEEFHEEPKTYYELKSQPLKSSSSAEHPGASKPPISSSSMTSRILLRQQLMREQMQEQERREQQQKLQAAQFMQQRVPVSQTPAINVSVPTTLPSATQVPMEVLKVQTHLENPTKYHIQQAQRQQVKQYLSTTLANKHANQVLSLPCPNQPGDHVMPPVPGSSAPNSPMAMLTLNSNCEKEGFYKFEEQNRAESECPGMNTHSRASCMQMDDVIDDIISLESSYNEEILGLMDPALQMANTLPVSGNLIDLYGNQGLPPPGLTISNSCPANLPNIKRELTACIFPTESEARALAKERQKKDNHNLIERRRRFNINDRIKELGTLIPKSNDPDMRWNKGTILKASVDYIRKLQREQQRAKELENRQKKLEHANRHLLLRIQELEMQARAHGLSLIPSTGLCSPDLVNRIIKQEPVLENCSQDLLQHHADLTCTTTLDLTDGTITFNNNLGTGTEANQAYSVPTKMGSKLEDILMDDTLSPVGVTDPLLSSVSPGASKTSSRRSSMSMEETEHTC
TEAD-YAP inh = TEAD-YAP interaction inhibition; AID 1259422; HEK-TIYL cells, TEAD-Gal4/YAP UAS-luciferase luminescence; hit rate 1.4% among 640,000; inhibition, % at 9.12 µM; in the data active = inhibition above about 32%;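 also: 0% = median of test compound wells and 100% = reference inhibitor wells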
The depositor's hits bear a star.

SMILES	GPR151 activ	FBW7 act	MITF primary	TEAD-YAP inh
O=C(Nc1ccccc1F)c1cc(F)ccc1[N+](=O)[O-]	0	0	10	56*
CN(CCOc1ccc(Br)cc1)C(=O)c1ccc(N)c([N+](=O)[O-])c1	0	0	-5	0
OCCOc1cc(Br)c(Br)cc1OCCO	-1	0	19	-2
Clc1cnc(Nc2ccc(-n3cnc(N4CCOCC4)n3)cc2)nc1-c1cn[nH]c1	-1	0	0	55*
N#Cc1ccc(NC(=O)C(=O)NCc2ccccc2)cc1	0	0	-1	6
Cc1cccc(NC(c2cccc(F)c2)c2ccc3cccnc3c2O)n1 (stereo unspecified)	-1	0	5	40*
CCc1ccccc1-n1c(=O)oc2ccc(Cl)cc2c1=O	0	0	0	53*
CN(CC(=O)Nc1ccc(C(N)=O)cc1)Cc1cccc(Cl)c1Cl	-1	0	7	-5
COc1ccccc1C(=O)Nc1ccc2nc(SC(C)c3ccccc3)sc2c1 (stereo unspecified)	3	0	-4	54*
COCCN(CCOC)C(=O)C(=O)c1c(C)[nH]c2ccccc12	-1	1	4	-19
COc1cc(Nc2nc(Nc3ccc(-n4ccnc4)cc3)nc3c2ncn3-c2ccccc2)cc(OC)c1OC	0	0	9	34*
CCn1c2c(n[n+]1[O-])C(=O)c1ccccc1C2=O	-5	0	0	101*
Cn1c(=O)oc2cc(S(=O)(=O)N3CCCc4ccccc43)ccc21	-1	1	8	55*
O=C(Nc1c2c(nn1-c1cccc(Cl)c1)CSC2)c1ccccc1Br	3	0	-4	-7
CC1CN(Cc2ccccn2)Cc2cc(Cl)ccc2O1 (stereo unspecified)	0	0	8	13
CNCC(=O)N1c2ccccc2CCc2ccc(NC(=O)OC)cc21	2	0	19	6
C=CCNC(=O)c1ccc(C)nc1NCc1cccnc1	0	1.9*	17	-3
CCOC(=O)C1=C(CC)OC(N)=C(C#N)C1c1ccc(F)c(Br)c1 (stereo unspecified)	0	0	-8	10
COc1ccc(-c2noc(Nc3ccc(C(C)C)cc3)n2)cc1	-1	1	15	-11
COc1cc(C(=O)Nc2ncc(Cc3ccccc3)s2)cc(OC)c1OC	2	0	3	53*
COc1ccc(-c2coc3cc(OC)ccc3c2=O)cc1	-1	0	-2	9
O=C1CCCC2=C1C(c1cccs1)c1c(n[nH]c1-c1ccc([N+](=O)[O-])cc1)N2 (stereo unspecified)	0	0	-1	42*
COc1cc(NC(=O)c2cccc(N3CCN(Cc4ccc5c(c4)OCO5)CC3)n2)cc(OC)c1OC	2	0	5	37*
CCn1c2ccccc2c2cc(CN3CCN(C(=O)c4cccc(OC)c4OC)CC3)ccc21	1	0	19	-2
O=C(COC(=O)/C=C/c1ccco1)NC1CCCCC1	4	0	8	7
SMILES	GPR151 activ	FBW7 act	MITF primary	TEAD-YAP inh
FC(F)(F)Oc1cccc(-c2nccc(NCc3cccc(C(F)(F)F)c3)n2)c1	0	0	-8	50*
COc1cc(C(=O)Nc2cccc(C(=O)Nc3cccc4ccccc34)c2)cc(OC)c1OC	2	1	-8	64*
Cc1ccc(C)c(NC(=O)CCn2c(=O)sc3ccccc32)c1	-1	0	2	-2
Cn1nnnc1Sc1ccc([N+](=O)[O-])cc1C(=O)Nc1ccc(C(F)(F)F)cc1	1	0	-9	50*
COc1ccc(CC(=O)Nc2ccc3c(c2)OCCO3)cc1OC	0	0	11	1
O=C(Nc1cnc2cnc(-c3ccc(N4CCOCC4)cc3)cn12)C1CCOC1 (stereo unspecified)	-1	2.4*	6	-18
CCN(CC)S(=O)(=O)c1ccc(C(=O)Nc2nc(-c3ccccc3)c(-c3ccccc3)s2)cc1	0	0	6	1
Cc1ccc(NC(=O)CN(c2cc(C)ccc2C)S(C)(=O)=O)cc1	1	0	3	-6
CCCCNc1ncnc2scc(-c3ccccc3)c12	3	1	19	56*
COc1ccc(O)c(/C=N/n2c(C)csc2=NC(C)C)c1	-2	0	24	41*
Cc1ccc(CCC(=O)Nc2ncc(Cc3ccc(Cl)cc3)s2)o1	4	0	1	57*
CCSc1nnc(CSc2ncccn2)n1-c1ccc(F)cc1	2	1	15	13
COc1cc(CC(=O)N2CCC3(CC2)OCc2cc(Cl)ccc2O3)cc(OC)c1OC	2	0	-17	59*
CCC(CCC(=O)O)NC(=O)c1ccccc1 (stereo unspecified)	-1	1	-14	-3
CCCNC(=O)c1sc(N)c(C(=O)OC)c1C	1	0	-3	-11
COc1ccc(/C=C2\C=C(c3ccccc3)N(c3ccc(O)cc3)C2=O)cc1	2	0	11	49*
CN(C)CCN(Cc1ccccc1)C1CCN(Cc2ccncc2)CC1	0	0	-3	1
Nc1ccc2oc(-c3ccc(O)cc3)nc2c1	-6	0	6	89*
CNC(=O)c1c(-c2c(Cl)cccc2Cl)noc1C	-2	0	17	4
Cc1cc(I)ccc1S(=O)(=O)NCc1cccnc1	2	0	5	-6
C/C(=N\NC(=O)c1ccccn1)c1cccs1	-6	0	12	65*
COc1ccccc1N1CCN(CC(=O)Nc2ccc(C)cc2)CC1	-1	0	-17	10
COc1ccc(C(=O)NC(=O)Nc2ccc(C)c([N+](=O)[O-])c2)cc1	-1	0	13	-3
Nc1nc(-c2ccccc2)cc(N2CCCC2)n1	0	0	18	45*
FC(F)(F)c1cccc(CNc2nc(-c3ccc(N4CCOCC4)nc3)nc3nc[nH]c23)c1	1	18*	10	3
SMILES	GPR151 activ	FBW7 act	MITF primary	TEAD-YAP inh
CN(C)c1ccc(C2N(O)C3CCCCC3N2O)cc1 (stereo unspecified)	-1	0	-2	34*
CC(C)n1cnc2c(Nc3ccccc3)nc(Nc3ccc(-n4ccnc4)cc3)nc21	0	0	0	19
CCOc1ccccc1/C=C1\N=C(c2ccc(C)cc2)OC1=O	0	0	12	-6
COc1cccc(/C=C2\NC(=S)NC2=O)c1O	-1	0	11	76*
O=[N+]([O-])c1cc(CN2CCN(c3cccc(C(F)(F)F)c3)CC2)c2cccnc2c1O	-1	0	100*	20
CC(C)n1cnc2c(NCc3cccnc3)nc(N3CCCC3CO)nc21 (stereo unspecified)	-1	0	-3	33*
COc1ccc(/C=C2\C=C(c3ccccc3)N(c3ccc(C)cc3C)C2=O)cc1	0	1	27	45*
Cc1nc2ccccc2n1CC(O)COc1ccc2ccccc2c1 (stereo unspecified)	1	0	11	15
